# Compound activity deposited in PubChem BioAssay by National Center for Advancing Translational Sciences (NCATS).
# The sample as a whole holds a higher share of hits than the screen did.
# KDM5B inhibitor: Primary screen for KDM5B Histone Demethylases FDH-coupled qHTS | Lysine-specific demethylase 5B (Homo sapiens), Q9UGL1 | KDM5B demethylase, FDH-coupled NADH fluorescence (FDH is formaldehyde dehydrogenase) | Potency, µM (doses to about 57.7 µM), actives largely listed as inhibitors | 220,000 tested, 2.6% active | AID 1347165, 2019; active = well fitted inhibition curve with a large enough effect; also: 0% is about no effect; nearly all actives have a fitted effect of over 70% in size
#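 Measured: NADH fluorescence change, 30 min, RT. System: KDM5BΔAP 200 nM final, H3K4me3 peptide, α-KG, Fe(II), ascorbate, NAD⁺ plus FDH, pH 7.5 HEPES. Compounds: titrated, 10 min pre-incubation with enzyme.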
# * hit, by the source's call; i = inactive. Potency is read from the fitted curve at half-maximal effect.
SMILES,KDM5B inhibitor
CN(C)C[C@@H]1CN(c2ncccn2)C[C@H]1NC(=O)c1cccc2[nH]ccc12,i
O=C(NCC1CCCCC1)c1ccncc1,i
Cc1ccc(-c2nc3cnccn3c2NCCC(=O)N2CCCCC2)cc1,31.6µM*
COc1cccc(Nc2ccc3c(n2)C(C)(C(=O)NCc2ccco2)CN(C)C3)c1 (centres undefined),28.2µM*
Cc1cccc2c1nc1n2[C@@H](CNC(=O)c2ccc(F)cc2)COC1,i
O=C(NCc1ccc2c(c1)OCO2)c1cc(=O)c2ccccc2o1,i
Cc1cc(C)c([S+](=O)([O-])c2nnn3c2nc(N2CCC(F)CC2)c2ccccc23)c(C)c1,79.4µM*
Cc1nn(CC(=O)Nc2ccccc2N2CCCCC2)c(=O)c2ccccc12,i
Cc1cc(C)c(O)c(-c2n[nH]c3c2C(c2ccccc2F)N(CCO)C3=O)c1 (centres undefined),i
Cn1nc(C(=O)N2CCN(c3ccccc3Cl)CC2)c2ccccc2c1=O,i
COc1ccc(CNC(=O)c2c(C)noc2-c2cccc(F)c2)cc1,i
Cc1ccc(CN2CCC3(CC2)NC(=O)c2ccccc2O3)cc1,i
NCCOc1ccccc1,i
CN1CCCN(C(=O)CCC[C@@H]2[C@H]3CCCN4CCC[C@@H](CN2Cc2cccnc2)[C@@H]34)CC1,22.4µM*
CC(C)c1noc([C@@H]2C[C@H]3C(=O)NCCCCCCN(C(=O)CCC4CCCC4)[C@H]3C2)n1,i
O=C(C1CCCC1)N1CCC(Oc2cnc3c(ccn3-c3cncnc3)c2)CC1,i
CCOC(=O)/C(C#N)=C\C1=C(N2CCOCC2)C(=C/c2ccccc2)/CC1,i
O=C(Cc1ccc(-n2cnnn2)cc1)NC1CCOC2(CCOCC2)C1 (centres undefined),i
O=C1NCCN2CC3(CCN(C(=O)CC4CCCC4)CC3)CC12 (centres undefined),i
O=C(NCc1nnnn1-c1ccccc1)C1NCCc2[nH]cnc21 (centres undefined),i
CN(C)[S+](=O)([O-])c1ccc2c(c1)OCCN(Cc1ccccc1Cl)C2,i
COc1ccc(CNC(=O)Cc2c(C)c3ccc(OC)c(OC)c3oc2=O)cc1,i
CCOC1OC(COC(C)=O)C(OC(C)=O)C(OC(C)=O)C1NC(C)=O (centres undefined),i
Cc1ccccc1CN1C(=O)c2ccccc2Sc2ccc(C(=O)NCc3cccs3)cc21,i
CCC(C)OC(=O)COc1ccc2c(=O)c(Oc3ccc(C(C)(C)C)cc3)coc2c1 (centres undefined),i
SMILES,KDM5B inhibitor
COc1ccc(OC)c(-n2nnc(C(=O)NCc3ccco3)c2N)c1,i
O=C(NCCc1ccc(Cl)cc1)c1cc(-c2cccc(C(F)(F)F)c2)c2nncn2n1,79.4µM*
CC(=O)N1Cc2ccccc2OC2(CCN(C(=O)c3ccc4[nH]ccc4c3)CC2)C1,i
CC(C)N1C(=O)C(CC(=O)NCC2CCN(Cc3ccccc3F)CC2)=C2CCCCC21 (centres undefined),i
O=C(NCCC(=O)N1CCCC1)C1CCCCC1,i
O=C1CCN(Cc2ccncc2)CCCC(C(=O)NCCN2CCC(N3CCCCC3)CC2)CCN1 (centres undefined),i
COc1cc(OC)cc(-c2nc(-c3nonc3N)no2)c1,i
CCCOCCCNC(=O)c1c(C)noc1-c1ccc2c(c1)OCO2,28.2µM*
CC(Sc1ccc2c(c1)OCCO2)C(=O)O (centres undefined),i
Cc1oc(-c2ccccc2)nc1C(=O)OCC(=O)NC(N)=O,i
Cc1cnc(C(=O)NCC(=O)N2CCCCCNC(=O)CC2c2ccccc2)cn1 (centres undefined),i
FC(F)(F)Oc1ccc(-c2cnc([C@@H]3COCCN3C3CCOCC3)[nH]2)cc1,i
Cc1noc(-c2ccn3c(CNC(=O)c4ccco4)nnc3c2)n1,28.2µM*
Cc1cccc(-n2nc(-c3c(C)nc4scc(CC(=O)NC5CCCCC5)n4c3=O)cc2C)c1C,25.1µM*
NC(=O)c1cccc(-c2cc(-c3ccncc3)c3cncn3c2)c1,i
O=C1COCC2(CN1Cc1cccc(OC(F)(F)F)c1)CN(C(=O)Cc1cccnc1)C2,i
COc1ccc(-c2[nH]nc3ncc(-c4ccc([S+](C)(=O)[O-])cc4)nc23)cc1F,i
COc1ccccc1N1CCCc2ncc(C(=O)NCCOc3ccccc3)cc21,i
Cn1nc(C(=O)OCc2ccc(C(C)(C)C)cc2)c2ccccc2c1=O,i
C[N+](C)(CCCCC(=O)O)C[Si](C)(C)C,i
Cc1ccc(OCn2ccc(C(=O)NCc3ccn(C)n3)n2)c(C)c1,i
